27 compounds from PubChem BioAssay (NCATS) can be followed below.

Inconclusive results are not listed. Calls of active or inactive are those of the source. Calls come from the whole dose curve; as a rule, active = well fitted curve in the direction sought with a large enough effect; inconclusive = small, poorly fitted or top-dose-only effect, or another doubt; inactive = no such curve, though single readings can be large; an effect the other way counts as inactive or inconclusive.
% is set by controls: 0 for no effect and ±100 for the full control effect.

The subject of the first experiment is Tov112D. Kind of experiment: Primary qHTS to identify gynecologic anti-cancer compounds using libraries of approved drugs and bioactive compounds (AID 1345084). Note: nearly all actives have a fitted effect of over 55% in size. Note: potency is the fitted concentration of half-maximal effect. The following applies: Gynecologic cancer cell panel viability, ATPlite luminescence, 48 h; series mostly up to 57.5 µM. The procedure, abridged:
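Five-concentration response, 48 h; readout is ATP-driven luciferase luminescence.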
In general terms: In qHTS, concentration-response curves come from the screen itself.
As to `CN=C(NC#N)NCCSCc1csc(N=C(N)N)n1`, the Potency result was “inactive”.
Still for that read-out and setting: for `CCCCOc1ccc(C(=O)CCN2CCCCC2)cc1` the value was “inactive”; for `CC(=O)c1ccc2c(c1)N(CCCN1CCC(CCO)CC1)c1ccccc1S2`, “inactive”.
Still for that read-out and setting: the result for `COc1c2occc2c(OC)c2c(=O)cc(C)oc12` reads “inactive”.
On to `C#C[C@]1(OC(C)=O)CC[C@H]2[C@@H]3CCC4=C[C@@H](OC(C)=O)CC[C@@H]4[C@H]3CC[C@@]21C`, for which the Potency result was “inactive”.
On to `COc1cccc2c1C(=O)c1c(O)c3c(c(O)c1C2=O)C[C@@](O)(C(C)=O)C[C@@H]3O[C@H]1C[C@H](N)[C@H](O)[C@H](C)O1`, for which the Potency was 0.398 µM (active).
Consider `COCc1c(C(C)C)nc(C(C)C)c(/C=C/[C@@H](O)C[C@@H](O)CC(=O)O)c1-c1ccc(F)cc1`, for which the Potency was 3.16 µM (active).
For the compound `COc1ccc(OC)c(C(O)CNC(=O)CN)c1` (stereo unspecified), the Potency result was “inactive”.
Same read-out and setting: the result for `CC(C)(C(=O)c1cccnc1)c1cccnc1` reads “inactive”; that for `c1ccc(-c2ccc(C(c3ccccc3)n3ccnc3)cc2)cc1` (stereo unspecified), “inactive”; that for `C[C@]12CCC(=O)C=C1[C@@H]1C[C@@H]1[C@H]1[C@@H]3[C@@H]4C[C@@H]4[C@@]4(CCC(=O)O4)[C@@]3(C)CC[C@@H]12`, “inactive”.
On the same count and under the same terms, for `CCCCCCCCCCCCCCCCOP(=O)([O-])OCC[N+](C)(C)C` the value was “inactive”.
Still for that read-out and setting: the result for `CN(C)C(=S)SC(=S)N(C)C` reads 28.2 µM (active); that for `CN1CCN(CCCN2c3ccccc3Sc3ccc(S(=O)(=O)N(C)C)cc32)CC1`, “inactive”; that for `O=C1[C@H]2CCCC[C@H]2C(=O)N1CCCCN1CCN(c2nsc3ccccc23)CC1`, “inactive”.
As to `C[C@H](O)C(=O)Nc1c(I)c(C(=O)NC(CO)CO)c(I)c(C(=O)NC(CO)CO)c1I`, the Potency entry is “inactive”.
As for `Cc1c(C)n(CCN(C)C)c2ccc(C(=O)OCCN(C)C)cc12`, the Potency entry is “inactive”.
The same measure, in the same setting: the result for `CN(C/C=C/c1ccccc1)Cc1cccc2ccccc12` reads “inactive”.
Take `COc1cc2c(cc1OC)C(=O)C(CC1CCN(Cc3ccccc3)CC1)C2` (stereo unspecified): the Potency entry is “inactive”.
Still for that read-out and setting: for `Nc1ccn([C@@H]2O[C@H](CO)[C@@H](O)C2(F)F)c(=O)n1` the value was 0.178 µM (active); for `c1ccc(OCc2ccc(CCCN3CCOCC3)cc2)cc1`, “inactive”; for `Cc1cccn2c(=O)c(-c3nnn[nH]3)cnc12`, “inactive”.
As to `CCCCCCCCCCCCCCCC[N+](C)(C)CC`, the Potency is 28.2 µM (active).
The same measure, in the same setting: the result for `O=C(CCCN1CCC(O)(c2ccc(Br)cc2)CC1)c1ccc(F)cc1` reads “inactive”; that for `CCC(C(=O)OCCN(CC)CC)c1ccccc1` (stereo unspecified), “inactive”.

System in a further experiment: not listed separately
Nature of the experiment: Drug repurposing screens with cells derived from glioblastoma tumor samples (AID 1345199). Note: nearly all actives have a fitted effect of over 40% in size. The following applies: GBM patient neurospheres viability, ATP luminescence, 48 h; at 20 µM (top of the series); tumour line C. In outline: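 Four patient lines of CD133+ GBM neurospheres were screened at several concentrations; hits were retested in those lines plus three slower-growing GBM lines, using 48-hour treatment and ATP-based viability.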
With `CCCCOc1ccc(C(=O)CCN2CCCCC2)cc1`, the activity, negative = cell killing is -2.49% (inactive).
Still for that read-out and setting: for `CC(=O)c1ccc2c(c1)N(CCCN1CCC(CCO)CC1)c1ccccc1S2` the value was 17.8% (inactive); for `COc1c2occc2c(OC)c2c(=O)cc(C)oc12`, -11.9% (inactive).
Still for that read-out and setting: the result for `COc1ccc(OC)c(C(O)CNC(=O)CN)c1` (stereo unspecified) reads -8.51% (inactive).
Same read-out and setting: the result for `CC(C)(C(=O)c1cccnc1)c1cccnc1` reads -7.19% (inactive); that for `CN1CCN(CCCN2c3ccccc3Sc3ccc(S(=O)(=O)N(C)C)cc32)CC1`, 3.3% (inactive).
On to `C[C@H](O)C(=O)Nc1c(I)c(C(=O)NC(CO)CO)c(I)c(C(=O)NC(CO)CO)c1I`, for which the activity, negative = cell killing is 2.37% (inactive).
With `CC(=O)N(O)CCCCCNC(=O)CCC(=O)N(O)CCCCCNC(=O)CCC(=O)N(O)CCCCCN`, the activity, negative = cell killing was 5.11% (inactive).
Take `O=C(CCCN1CCC(O)(c2ccc(Br)cc2)CC1)c1ccc(F)cc1`: the activity, negative = cell killing is 5.41% (inactive).
Same read-out and setting: for `CCOc1ccc(Cc2nccc3cc(OCC)c(OCC)cc23)cc1OCC` the value was 6.5% (inactive).

The experiment is the same for the next values; noted with them: GBM patient neurospheres viability, ATP luminescence, 48 h; at 21.2 µM (top of the series); tumour line B.
On to `CC(=O)c1ccc2c(c1)N(CCCN1CCC(CCO)CC1)c1ccccc1S2`, for which the activity, negative = cell killing was -21.7% (inactive).
Consider `COc1c2occc2c(OC)c2c(=O)cc(C)oc12`, for which the activity, negative = cell killing is -15.3% (inactive).
Still for that read-out and setting: for `COc1ccc(OC)c(C(O)CNC(=O)CN)c1` (stereo unspecified) the value was -10.1% (inactive).
On the same count and under the same terms, for `CC(C)(C(=O)c1cccnc1)c1cccnc1` the value was -14.8% (inactive); for `CN1CCN(CCCN2c3ccccc3Sc3ccc(S(=O)(=O)N(C)C)cc32)CC1`, -12.4% (inactive).
As to `C[C@H](O)C(=O)Nc1c(I)c(C(=O)NC(CO)CO)c(I)c(C(=O)NC(CO)CO)c1I`, the activity, negative = cell killing is -6.73% (inactive).
On the same count and under the same terms, the result for `CC(=O)N(O)CCCCCNC(=O)CCC(=O)N(O)CCCCCNC(=O)CCC(=O)N(O)CCCCCN` reads -16.9% (inactive).

The experiment is the same for the next values; noted with them: GBM patient neurospheres viability, ATP luminescence, 48 h; at 21.2 µM (top of the series); tumour line D.
In the case of `COc1c2occc2c(OC)c2c(=O)cc(C)oc12`, the activity, negative = cell killing is -6.87% (inactive).
Still for that read-out and setting: for `COc1ccc(OC)c(C(O)CNC(=O)CN)c1` (stereo unspecified) the value was -7.78% (inactive); for `CC(C)(C(=O)c1cccnc1)c1cccnc1`, -8.11% (inactive).
Same read-out and setting: the result for `C[C@H](O)C(=O)Nc1c(I)c(C(=O)NC(CO)CO)c(I)c(C(=O)NC(CO)CO)c1I` reads -12.3% (inactive); that for `CC(=O)N(O)CCCCCNC(=O)CCC(=O)N(O)CCCCCNC(=O)CCC(=O)N(O)CCCCCN`, -9.85% (inactive).

The same experiment, now with this note: GBM patient neurospheres viability, ATP luminescence, 48 h; at 21.3 µM (top of the series); tumour line A.
On to `COc1ccc(OC)c(C(O)CNC(=O)CN)c1` (stereo unspecified), for which the activity, negative = cell killing was -30.8% (inactive).
On to `CC(C)(C(=O)c1cccnc1)c1cccnc1`, for which the activity, negative = cell killing was -19.8% (inactive).
With `C[C@H](O)C(=O)Nc1c(I)c(C(=O)NC(CO)CO)c(I)c(C(=O)NC(CO)CO)c1I`, the activity, negative = cell killing was -8% (inactive).
Regarding `CC(=O)N(O)CCCCCNC(=O)CCC(=O)N(O)CCCCCNC(=O)CCC(=O)N(O)CCCCCN`, the activity, negative = cell killing was -22.8% (inactive).
